# Several values for one entry are separate records, joined by “and”; a condition that tells them apart may be missing. Equal entries are not always repeated. Structures can show the parent of a compound that is named as a salt.
# Columns and labels:
# Experiment in all cases: cell viability relative to vehicle control; higher = less cytotoxic
# Conditions in all cases: 10 µM
# K562 = system: K562
# In short: (§1)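 Mutant clones made by CRISPR editing and their isogenic wild-type counterparts, from four leukaemia lines, were exposed to a single 10 µM dose of each library compound for 48 h. The supernatant was then removed and CellTiter-Glo luminescence was read. Viability was reported as percent of the on-plate vehicle control.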
# MARIMO = system: MARIMO
# In short: as §1
# MOLM14 = system: MOLM14
# In short: as §1
# OCI-AML2 = system: OCI-AML2
# In short: as §1
Compound,cell viability (K562; SRSF2 genotype: SRSF2 P95H/wt),cell viability (K562; SRSF2 genotype: SRSF2 wt/wt) [%],cell viability (MARIMO; SRSF2 genotype: SRSF2 P95H/wt) [%],cell viability (MARIMO; SRSF2 genotype: SRSF2 wt/wt) [%],cell viability (MOLM14; SRSF2 genotype: SRSF2 P95H/wt) [%],cell viability (MOLM14; SRSF2 genotype: SRSF2 wt/wt) [%],cell viability (OCI-AML2; SRSF2 genotype: P95H/wt) [%],cell viability (OCI-AML2; SRSF2 genotype: wt/wt) [%]
N[C@@H](CC(=O)N1CCn2c(nnc2C(F)(F)F)C1)Cc1cc(F)c(F)cc1F [Sitagliptin phosphate monohydrate],97.7% and 96.1%,102,98.1,110,102,103,109,117
CC[C@H]1OC(=O)C[C@@H](O)[C@H](C)[C@@H](O[C@@H]2O[C@H](C)[C@@H](O)[C@H](N(C)C)[C@H]2O)[C@@H](CCN2C[C@H](C)C[C@H](C)C2)C[C@@H](C)C(=O)/C=C/C(C)=C/[C@@H]1CO[C@@H]1O[C@H](C)[C@@H](O)[C@@H](OC)[C@H]1OC [Tilmicosin],96.5% and 94.4%,99.4,95.6,106,98.5,103,93.3,105
CCOC(=O)[C@H](CCc1ccccc1)N[C@@H](C)C(=O)N1Cc2ccccc2C[C@H]1C(=O)O [Quinapril hydrochloride (Accupril)],97.3% and 108%,106,102,106,104,103,107,104
CC1=NN(c2ccccc2)C(=O)C1 [Edaravone (MCI-186)],107% and 105%,107,111,108,96.3,109,116,103
CCOC(=O)N[C@@H]1CC[C@@H]2[C@@H](C1)C[C@H]1C(=O)O[C@H](C)[C@H]1[C@H]2/C=C/c1ccc(-c2cccc(F)c2)cn1,80.4% and 87%,80.8,83.3,82.5,81.6,83.6,65.1,64.7
CC(=O)NS(=O)(=O)c1ccc(N)cc1 [Sulfacetamide],98.7% and 98.1%,111,90.8,96.3,103,103,98.4,106
Cc1c(O)c(=O)ccn1C [Deferiprone],96.7% and 92.2%,93.6,90.6,102,87,93.9,90.5,96.3
O=CCc1ccccc1 [Phenylacetaldehyde],99.4% and 97.2%,92.8,97.5,95.2,107,97.2,99.5,93.5
COc1cc2c(cc1OC)[C@H]1C[C@@H](OC(=O)[C@@H](N)C(C)C)[C@H](CC(C)C)CN1CC2 [Valbenazine tosylate],93.2% and 97.7%,101,108,93.9,103,106,97.2,96.9
CCCC(CCC)C(=O)O [Valproic acid sodium salt (Sodium valproate)],95% and 89.8%,102,84.2,91.5,93.2,93.7,89.8,95.9
CCCCCC1C(=O)CCC1CC(=O)OCCC (stereo not given) [Prohydrojasmon],100% and 102%,109,98.6,98.6,95.8,106,110,118
Cc1ccc([N+](=O)[O-])cc1S(=O)(=O)N(C)/N=C/c1cnc2ccc(Br)cn12,28.6% and 22.3%,21,7.47,3.68,0.68,0.5,1.7,17.4
CCC1CC(=Cc2cccnc2)C(=O)C(=Cc2cccnc2)C1 (stereo not given),21.1% and 19.7%,17.9,0.77,0.8,0.49,0.29,0.25,0.31
N#Cc1ccc([C@H]2CCc3cncn32)c(F)c1,103% and 100%,88.2,100,113,99.5,101,95.9,94.6
"COc1cc(/C=C/C(=O)OC[C@H]2O[C@H](O[C@]3(CO)O[C@H](CO)[C@@H](O)[C@@H]3OC(=O)/C=C/c3cc(OC)c(O)c(OC)c3)[C@H](O)[C@@H](O)[C@@H]2O)cc(OC)c1O [3,6'-Disinapoyl sucrose]",106% and 103%,101,106,109,112,105,102,105
CCC(=O)NC[C@@H]1C[C@H]1c1cccc2c1CCO2 [Tasimelteon],92.1% and 87.6%,84.4,92.1,101,89,93.1,88,99.3
Cc1cc(Nc2ccc(NC(=O)c3ccc(Nc4ccnc5ccccc45)cc3)cc2)nc(N)n1,1.14% and 0.97%,2.69,0.48,0.36,0.33,0.25,0.22,0.27
CC(S)C(=O)NCC(=O)O (stereo not given) [Tiopronin (Thiola)],111% and 110%,104,105,105,100,105,100,112
C[n+]1c2n(c(=O)c3ccccc31)CCc1c-2[nH]c2ccccc12 [Dehydroevodiamine],93.1% and 93.3%,91.5,88.7,88.2,94.8,98.2,97.2,87.5
COc1ccc(-c2coc3cc(O)cc(O)c3c2=O)cc1 [Biochanin A (4-Methylgenistein)],97.6% and 85.7%,85.2,79.3,90,96.5,91.3,82.5,79.5

Compound,cell viability (K562; SRSF2 genotype: SRSF2 P95H/wt),cell viability (K562; SRSF2 genotype: SRSF2 wt/wt) [%],cell viability (MARIMO; SRSF2 genotype: SRSF2 P95H/wt) [%],cell viability (MARIMO; SRSF2 genotype: SRSF2 wt/wt) [%],cell viability (MOLM14; SRSF2 genotype: SRSF2 P95H/wt) [%],cell viability (MOLM14; SRSF2 genotype: SRSF2 wt/wt) [%],cell viability (OCI-AML2; SRSF2 genotype: P95H/wt) [%],cell viability (OCI-AML2; SRSF2 genotype: wt/wt) [%]
O=C1C[C@@H](c2ccc(O)c(O)c2)Oc2cc(O)cc(O)c21 [Eriodictyol],98.5% and 97.3%,108,88.6,96.1,112,104,96.8,95.2
CCc1c2c(nc3ccc(OC(=O)N4CCC(N5CCCCC5)CC4)cc13)-c1cc3c(c(=O)n1C2)COC(=O)[C@]3(O)CC [Irinotecan HCl Trihydrate (Campto)],59.7% and 76.8%,63.1,6.18,6.47,15.1,4.24,3.79,2.87
CCCNC(C)C(=O)Nc1ccccc1C (stereo not given) [Prilocaine],87.8% and 85.9%,86.8,79.4,90.5,93.3,85.6,89.1,90.7
C[C@]12CC[C@H](O)CC1=CC[C@@H]1[C@@H]2CC[C@]2(C)C(n3cnc4ccccc43)=CC[C@@H]12 [Galeterone (TOK-001)],83% and 93.4%,95.7,77.5,81.9,88.2,97.8,80.3,80.1
O=c1c(O)c(-c2ccc(O)c(O)c2)oc2cc(O)cc(O)c12 [Quercetin (Sophoretin)],97.3% and 89.3%,91.5,93.9,93.6,98.3,97.5,93.8,81.5
CN(C)c1ccc(C(=C2C=CC(=[N+](C)C)C=C2)c2ccc(N(C)C)cc2)cc1 [Crystal violet],0.3% and 0.45%,1.14,0.76,1.04,0.09,0.09,0.06,0.11
Cc1ccc(NC(=O)Nc2cc(C(F)(F)F)ccc2F)cc1Nc1ccc2c(c1)NC(=O)/C2=C\c1ccc[nH]1,75.2% and 70.9%,62.1,84.4,92.2,86.5,94.4,74.4,70.1
C=C1CC2(O)OC3(CC2C(C)C)C(C)CCC13 (stereo not given) [Curcumol],106% and 101%,102,112,107,97.8,108,99.9,102
C[N+]1(C)[C@@H]2C[C@@H](OC(=O)C(O)(c3cccs3)c3cccs3)C[C@H]1[C@@H]1O[C@@H]12 [Tiotropium Bromide hydrate],106% and 108%,98.9,102,107,105,104,98.9,104
C[C@H]1COC2=C1C(=O)C(=O)c1c2ccc2c1CCCC2(C)C [Cryptotanshinone],32.1% and 18.5%,47.8,60.3,76.1,58.6,69.2,42.7,46.5
NS(=O)(=O)c1ccc(NC(=O)Nc2ccc(F)cc2)cc1,99.9% and 107%,107,115,113,110,108,99.6,95
CCCCC(CC)COC(=O)C(C#N)=C(c1ccccc1)c1ccccc1 (stereo not given) [Octocrylene],94.2% and 88.6%,97.5,95.1,107,95.1,98.5,98.4,99.9
O=C(/C=C/c1ccc(O)cc1)OC[C@H]1O[C@@H](Oc2c(-c3ccc(O)cc3)oc3cc(O)cc(O)c3c2=O)[C@H](O)[C@@H](O)[C@@H]1O [Tiliroside],99.3% and 99.1%,95.3,98.9,109,100,105,104,111
CC(C)c1cc(-c2n[nH]c(=O)n2-c2ccc3c(ccn3C)c2)c(O)cc1O [Ganetespib (STA-9090)],21.6% and 26.6%,28.1,31.8,27,2.31,2.65,19.4,21.1
COC(=O)C1=CO[C@@H](O[C@@H]2O[C@H](CO)[C@@H](O)[C@H](O)[C@H]2O)[C@@H]2[C@@]3(C)O[C@H]3[C@@H](O)[C@]12O [Sesamoside],101% and 102%,104,102,98.4,109,105,104,107
COC1C(O)CC(=O)OC(C)CC=CC=CC(OC2CCC(N(C)C)C(C)O2)C(C)CC(CC=O)C1OC1OC(C)C(OC2CC(C)(O)C(O)C(C)O2)C(N(C)C)C1O (stereo not given) [spiramycin],93.7% and 96.3%,108,99.4,102,98,103,110,96.7
Nc1nonc1C(=Nc1ccc(F)c(Cl)c1)NO,97% and 107%,101,92,97.2,93.8,100,98.2,111
CC(C)c1cc(C(C)C)c(CC(=O)NS(=O)(=O)Oc2c(C(C)C)cccc2C(C)C)c(C(C)C)c1 [Avasimibe (CI-1011)],79.7% and 76.5%,64.5,80.8,92.2,68.6,78.6,92.5,84.8
CC(=O)N1CCC(Nc2cc(C(=O)NC[C@H](O)CN3CCc4ccccc4C3)ncn2)CC1,91.8% and 96.6%,90.9,88.8,103,87.6,94.5,78.3,85.2
COc1ccc2c(c1)[C@]1(C[C@H]1c1ccc3c(/C=C/c4ccc(CN5C[C@@H](C)O[C@@H](C)C5)cc4)n[nH]c3c1)C(=O)N2,13.4% and 27.5%,17.7,30.9,29.3,14.5,10.7,11.6,20.3

# — the supplement of paper PMC10981050
